We go through 54 compounds from publication PMC4336329 (PLoS ONE, 2015).

Screen size: about 310,000 compounds; about 14,000 (4.5%) showed an effect of 50% or more. The effect is printed as a negative number. What follows is part of a selection rich in strong results, with near analogues and random picks from the rest.
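Also: peak tail current of the secondary pulse compared with the same well before compound.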

human ether-à-go-go-related gene (hERG) potassium channel, sequence (Q12809 whole entry, looked up): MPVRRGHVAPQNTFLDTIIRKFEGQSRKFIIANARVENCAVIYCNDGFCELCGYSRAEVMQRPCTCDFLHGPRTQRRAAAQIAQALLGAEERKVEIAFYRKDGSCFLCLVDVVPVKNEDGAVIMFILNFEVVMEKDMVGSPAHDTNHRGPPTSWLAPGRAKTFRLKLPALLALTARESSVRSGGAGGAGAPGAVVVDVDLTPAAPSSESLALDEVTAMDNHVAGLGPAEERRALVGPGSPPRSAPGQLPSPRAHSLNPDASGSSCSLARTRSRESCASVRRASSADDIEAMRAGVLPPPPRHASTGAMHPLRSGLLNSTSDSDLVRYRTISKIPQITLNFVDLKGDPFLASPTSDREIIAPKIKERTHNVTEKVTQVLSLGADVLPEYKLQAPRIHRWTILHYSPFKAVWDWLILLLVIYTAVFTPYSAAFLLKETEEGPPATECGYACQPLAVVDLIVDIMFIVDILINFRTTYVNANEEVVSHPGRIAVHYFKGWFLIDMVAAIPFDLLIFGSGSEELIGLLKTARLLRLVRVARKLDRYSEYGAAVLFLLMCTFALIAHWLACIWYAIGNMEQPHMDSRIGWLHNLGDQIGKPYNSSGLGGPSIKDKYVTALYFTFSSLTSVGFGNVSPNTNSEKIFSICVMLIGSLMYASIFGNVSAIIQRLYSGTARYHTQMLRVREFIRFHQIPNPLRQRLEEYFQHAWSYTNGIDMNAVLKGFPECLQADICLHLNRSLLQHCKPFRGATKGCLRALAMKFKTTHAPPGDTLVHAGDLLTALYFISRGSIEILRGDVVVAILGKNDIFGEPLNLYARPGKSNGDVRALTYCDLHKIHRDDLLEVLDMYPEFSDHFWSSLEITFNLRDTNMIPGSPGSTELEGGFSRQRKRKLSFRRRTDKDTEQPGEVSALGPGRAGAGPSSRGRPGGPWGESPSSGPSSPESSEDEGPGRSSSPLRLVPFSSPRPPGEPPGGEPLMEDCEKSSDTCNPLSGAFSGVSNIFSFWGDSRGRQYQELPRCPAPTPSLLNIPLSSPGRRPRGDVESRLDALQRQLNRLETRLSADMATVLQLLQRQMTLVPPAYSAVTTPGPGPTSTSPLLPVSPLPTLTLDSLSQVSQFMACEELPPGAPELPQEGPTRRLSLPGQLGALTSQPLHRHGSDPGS

The test addresses human ether-à-go-go-related gene (hERG) potassium channel (human, UniProt Q12809). Nature of the test: primary screen, population patch clamp on CHO cells stably expressing hERG; higher = less effect of the substance.
On to `CCOC(=O)C1(Cc2ccc(Cl)cc2)CCN(Cc2ccon2)CC1`, for which the “hERG current change (%, negative = inhibition) at 10uM” value was determined as -49.5%. Then `C=CCN(CC=C)C(=S)NCCc1ccc(OC)c(OC)c1`, with -3.41%. In the case of `CC(=O)Nc1ccc(S(=O)(=O)N2CCC(c3nnc(-c4ccc(C)cc4)o3)CC2)cc1`, the “hERG current change (%, negative = inhibition) at 10uM” value is -51.1%. In the case of `O=C(Nc1c2c(nn1-c1ccc(F)cc1)CS(=O)C2)c1ccco1` (stereo not drawn), the “hERG current change (%, negative = inhibition) at 10uM” value is given as -21.4%. Regarding `O=C(Cc1ccccc1)N1CCN(c2ccc([N+](=O)[O-])cc2)CC1`, the “hERG current change (%, negative = inhibition) at 10uM” value is given as -55.2%.

On to `COc1ccc(CCNC(=O)C2CCN(S(=O)(=O)c3ccc(NC(C)=O)cc3)CC2)cc1OC`, for which the “hERG current change (%, negative = inhibition) at 10uM” value is on record as 9.83%. With `Cl.c1ccc2c(N3CCOCC3)c3c(nc2c1)CCC3`, the “hERG current change (%, negative = inhibition) at 10uM” value was -35.2%. Take `CN1CCN(c2ccc(C(F)(F)F)cc2NC(=O)c2ccco2)CC1`: the “hERG current change (%, negative = inhibition) at 10uM” value was -54.5%. With `COc1ccc(N2C(=O)CC(NC3CCCCNC3=O)C2=O)cc1` (stereo not drawn) the figure was 8.59%; with `Cc1cc(SCC(=O)NN)c2cc(Br)ccc2n1`, -1.57%; with `CC(C)(C)c1ccc(NC(=S)NCc2cccs2)cc1`, 4.35%. Consider `CN(c1ccccc1)S(=O)(=O)c1cc(C(=O)OCC(N)=O)ccc1Cl`, for which the “hERG current change (%, negative = inhibition) at 10uM” value was -4.09%. `CCN(Cc1nc2ccccc2c(=O)[nH]1)Cc1cc(=O)oc2cc(C)c(C)cc12`: the “hERG current change (%, negative = inhibition) at 10uM” value is listed as -41.4%.

For the compound `Cc1c(C=O)n(C)n(-c2ccccc2)c1=O`, the “hERG current change (%, negative = inhibition) at 10uM” value was 11.5%. Then `COc1ccc(S(=O)(=O)Nc2ccccc2-c2nnn(CC(=O)Nc3ccccc3OC)n2)cc1`, with 5.49%. Then `Cc1ccc(N2N=C(C(=O)O)CCC2=O)cc1Cl`, with -45.2%; and `O=C(/C=C/c1cccc(Br)c1)NC1CCN(Cc2ccccc2)CC1`, with -71.1%; and `COc1ccc(Cc2noc(CN3CCN(Cc4cccc(Cl)c4)CC3)n2)cc1OC`, with -11.5%. In the case of `CCOC(=O)N1CCN(CC(O)COc2ccc(-c3ccccc3)cc2)CC1.Cl` (stereo not drawn), the “hERG current change (%, negative = inhibition) at 10uM” value is -60.3%.

On to `Cc1ccc(-c2cccc(OC(=O)c3ccccc3F)c2)cc1`, for which the “hERG current change (%, negative = inhibition) at 10uM” value was 5.02%. Then `COc1cccc(-n2c(O)c(C=NCc3ccccn3)c3ccccc3c2=O)c1`, with -26.2%; and `COc1ccccc1CNCC(O)(c1ccc(F)cc1)c1ccc(F)cc1`, with -68%; and `COc1ccc(-c2nnc(SCC(=O)Nc3cc(C)on3)o2)cc1`, with 14.4%.

With `Clc1ccc(-n2ncc3c(NCc4ccccn4)ncnc32)cc1`, the “hERG current change (%, negative = inhibition) at 10uM” value stood at 4.15%. With `COc1ccc(-c2csc3ncnc(NCCCO)c23)cc1` the figure was -13.3%. Then `OCC[C@H]1C[C@@H](O)[C@H](O)[C@]2(OCc3ccccc32)O1`, with -0.346%; and `O=C1NC(c2ccccc2)CCC1(Cl)Cl` (stereo not drawn), with 6.57%. In the case of `O=C(O)/C=C/C(=O)Nc1ccc(Cl)cc1C(=O)c1ccccc1`, the “hERG current change (%, negative = inhibition) at 10uM” value was found to be -7.6%. Then `CNCCc1ccc(O)c(O)c1.Cl`, with 12.7%; and `Cc1ccc(C)c(S(=O)(=O)N2CCN(CC(=O)Nc3ccc4c(c3)OCCO4)CC2)c1`, with -13.9%. With `CC(Sc1ccc(Cl)cc1)C(=O)NCC(c1ccco1)N1CCCCC1` (stereo not drawn) the figure was -54.1%.

Take `O=S(=O)(c1ccccc1)N1CCN(c2ccnc3cc(Cl)ccc23)CC1`: the “hERG current change (%, negative = inhibition) at 10uM” value is -84%. Consider `COC(=O)c1ccccc1NC(=O)C1CCN(C(=O)N2CCOc3ccccc32)CC1`, for which the “hERG current change (%, negative = inhibition) at 10uM” value is -59.6%. With `Cc1ccc(NC(=O)C(=O)NCCN2CCN(S(C)(=O)=O)CC2)cc1`, the “hERG current change (%, negative = inhibition) at 10uM” value was 19.6%. For `CN(C)c1ccc(/C=C/C=C/c2sc3ccccc3[n+]2C)cc1.[O-][Cl+3]([O-])([O-])[O-]`, the “hERG current change (%, negative = inhibition) at 10uM” value was -42.6%.

Consider `O=C(C[n+]1cccc(NC(=O)c2ccccc2)c1)c1ccc(NC(=O)c2ccccc2)cc1.[Br-]`, for which the “hERG current change (%, negative = inhibition) at 10uM” value is 1.37%. On to `Cc1ccccc1NC(=O)c1cccc(Cn2cc(Br)c([N+](=O)[O-])n2)c1`, for which the “hERG current change (%, negative = inhibition) at 10uM” value turned out to be -3.63%. Then `CCC(=O)N1N=C(c2ccc(C)o2)CC1c1ccc(Br)cc1` (stereo not drawn), with -23.4%. In the case of `Cc1nn(C(=O)CCC(=O)NCc2ccccc2Cl)c2ccccc12`, the “hERG current change (%, negative = inhibition) at 10uM” value is listed as 15.2%. Then `O=C(COC(=O)[C@H](Cc1ccccc1)N1C(=O)c2ccccc2C1=O)Nc1ccc2c(c1)OCO2`, with -8.45%. As to `COCc1cc(C)nc(N/N=C/c2ccc(Cl)c(Cl)c2)c1C#N`, the “hERG current change (%, negative = inhibition) at 10uM” value is given as 12.4%. With `CCCCN(C)CCC(=O)Nc1ccc(OC)cc1OC` the figure was 5.11%. For `C=CCn1c(NCc2ccccc2OC)nc2ccccc21`, the “hERG current change (%, negative = inhibition) at 10uM” value is -18.9%. With `CCOc1ccccc1N1CCN(Cc2cc3c(cc2[N+](=O)[O-])OCO3)CC1` the figure was -20.6%; with `O=C(Cc1cccs1)N1CCC(c2nc3c(nnn3Cc3ccc(F)cc3)c(=O)[nH]2)CC1`, -38.9%.

With `Cc1nc2ccc(Br)cn2c1C(=O)N/N=C\c1ccccc1[N+](=O)[O-]`, the “hERG current change (%, negative = inhibition) at 10uM” value is 27.6%. Then `COc1ccccc1C(=O)Nc1ccc(CN2CCCCC2)cc1`, with -28.4%. Then `COc1ccc(OC)c(S(=O)(=O)N2CCC(C(=O)N3CCCCCC3)CC2)c1`, with 5.45%. With `COc1ccc(CN2CCN(Cc3ccc4cc(F)ccc4n3)CC2CCO)c(C)c1C` (stereo not drawn) the figure was -63.7%; with `CCCNC(=O)c1c(C)cc(=O)oc1C`, -6.11%; with `COc1ccc(C(=O)N2CCN(c3ncccn3)CC2)cc1S(=O)(=O)N1CCOCC1`, 6.96%. In the case of `COCCC(=O)N1CCC(Oc2ccc(C(=O)N(C)C(C)c3ccon3)cc2)CC1` (stereo not drawn), the “hERG current change (%, negative = inhibition) at 10uM” value is given as 13.1%. With `Cc1ccc(C)c2[nH]c(=O)c(CN(Cc3cccnc3)C(=S)NCc3ccco3)cc12`, the “hERG current change (%, negative = inhibition) at 10uM” value is reported as -61.1%. Then `COc1ccc(-c2nn(-c3ccccc3)cc2C(=O)N2c3ccc(C)cc3C3CN(C)CCC32)cc1` (stereo not drawn), with -31.7%.
